Drawing on PubChem BioAssay AID624255 (Broad Institute, 2012), this text covers inhibition for 42 molecules.

As usually defined, the inhibition is the change of the read-out against control, counted positive when it falls.

Among all 77,000 compounds or so, about 4,600 (6%) were called active. Roughly 1% stayed inconclusive and do not appear here. The entries come from a sample that favours actives as a whole. A number with no mark means an inactive call.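 How the source made its calls: active means mean inhibition above about 93%, with at least 55% of replicates each passing it (limit read from the data, passing the limit was not always enough); inconclusive means only one of those two conditions holds; inactive means neither condition holds.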

A short description of this assay: T. cruzi intracellular proliferation inhibitors, primary screen, cell-based, beta-gal Tulahuen parasites, NIH3T3 host, luminescence (AID 624255). The note with it: T. cruzi beta-gal in NIH3T3, GalScreen luminescence, 90 h; at 8.34 µM; active compounds read high.
As to `C[C@@H]1CN([C@@H](C)CO)S(=O)(=O)c2ccc(C#CCC3CCCC3)cc2O[C@@H]1CN(C)C`, the inhibition is 2.02%.
Then `COCC(=O)Nc1ccc2c(c1)C(=O)N(C)[C@H]1CC[C@H](CC(=O)Nc3ccccc3)O[C@H]1CO2`, with 43.2%; and `CC(=O)Nc1ccc2c(c1)C(=O)N(C)[C@H]1CC[C@H](CC(=O)NCc3ccccc3Cl)O[C@H]1CO2`, with -40.6%; and `C[C@H](CO)N1C[C@H](C)[C@H](CN(C)Cc2ccncc2)Oc2cc(-c3cncnc3)ccc2S1(=O)=O`, with 16.7%.
For the molecule `C[C@@H]1CN([C@H](C)CO)C(=O)Cc2cc(NC(=O)Cc3cn(C)c4ccccc34)ccc2O[C@@H]1CN(C)Cc1ccc(C(F)(F)F)cc1`, the inhibition is 89.6%.
For `COCC(=O)N1CCCCN2[C@H](CO)[C@H](c3ccc(C#Cc4ccc(OC)cc4)cc3)[C@H]2C1`, the inhibition is 72.8%.
For `COc1ccc(C#Cc2ccc3c(c2)O[C@@H](CN(C)C(=O)Nc2cccc(OC)c2)[C@H](C)CN([C@H](C)CO)S3(=O)=O)cc1`, the inhibition is 73.3%.
As for `C[C@@H]1CN([C@H](C)CO)C(=O)c2cc(NS(=O)(=O)c3cccs3)ccc2O[C@@H](C)CCCCO[C@@H]1CN(C)S(=O)(=O)c1cccs1`, the figure is -40.5%.
Regarding `C[C@@H]1CCCCO[C@@H](CN(C)CC2CC2)[C@@H](C)CN([C@H](C)CO)C(=O)c2cc(NC(=O)Nc3cccc4ccccc34)ccc2O1`, the inhibition was 86.5%.
As to `COc1ccc(NC(=O)N[C@@H]2CC[C@H](CC(=O)NC3CCC3)O[C@H]2CO)cc1`, the inhibition is 16%.
Then `C[C@@H]1CN([C@@H](C)CO)C(=O)c2cc(-c3cncnc3)cnc2O[C@H]1CN(C)C(=O)c1cccc(F)c1`, with 0.0585%; and `C[C@@H]1CN([C@H](C)CO)C(=O)c2cc(NC(=O)Nc3ccccc3)ccc2O[C@@H]1CN(C)Cc1ccc(Cl)c(Cl)c1`, with -114%.
As for `O=C(Nc1ccccc1)[C@@H]1[C@@H](CO)[C@@H]2Cn3c(cccc3=O)[C@@H]2N1C(=O)C1CC1`, the figure is 90.7%; as for `C[C@@H]1CN([C@@H](C)CO)S(=O)(=O)c2ccc(C3=CCCCC3)cc2O[C@@H]1CN(C)Cc1cccc(C(=O)O)c1`, 24%; as for `O=C(C[C@@H]1C[C@H]2c3cc(NC(=O)CC4CC4)ccc3O[C@H]2[C@@H](CO)O1)NCc1ccc2c(c1)OCO2`, 30.3%.
Then `O=C(C1CCC1)N1CCCCN2[C@H](CO)[C@H](c3ccc(-c4cccc(F)c4)cc3)[C@H]2C1`, with 94.1%; and `C[C@@H](O)C#Cc1ccc([C@H]2[C@H](CO)N3CCCCN(C(=O)c4ccc(F)cc4)C[C@@H]23)cc1`, with -25.9%.
Consider `Cc1ccc(S(=O)(=O)N(C)C[C@H]2OCc3ccccc3-c3ccccc3C(=O)N([C@@H](C)CO)C[C@@H]2C)cc1`, for which the inhibition was 81.8%.
`CCN(C[C@H]1[C@H](c2ccccc2)[C@H](CO)N1C(=O)C1CC1)C(=O)NC1CCCC1`: the inhibition is 96.5% (active).
As for `C[C@H](O)C#Cc1ccc2c(c1)O[C@H](CN(C)Cc1cncnc1)[C@H](C)CN([C@@H](C)CO)S2(=O)=O`, the figure is 36.8%.
Then `Cc1ccc(-c2cnc3c(c2)C(=O)N([C@@H](C)CO)C[C@@H](C)[C@H](CN(C)Cc2ccccc2F)O3)cc1`, with 111% (active).
Then `C[C@H](CO)N1C[C@H](C)[C@H](CN(C)S(=O)(=O)c2ccc(F)cc2)OCCCC[C@H](C)Oc2ccc(NS(=O)(=O)c3ccc(Cl)cc3)cc2C1=O`, with 97.6% (active).
Regarding `CCN(C[C@@H]1[C@@H](c2ccccc2)[C@H](CO)N1C(C)=O)C(=O)NC(C)C`, the inhibition was 7.85%.
Then `CS(=O)(=O)Nc1ccc2c(c1)[C@H]1C[C@H](CC(=O)NCc3ccc(Oc4ccccc4)cc3)O[C@H](CO)[C@H]1O2`, with 3.92%.
On to `O=C(C[C@@H]1C[C@@H]2c3cc(NC(=O)c4ccc5c(c4)OCO5)ccc3O[C@@H]2[C@@H](CO)O1)NCc1ccc(Cl)cc1`, for which the inhibition is 97.9% (active).
As to `CO[C@@H](CN(C)S(=O)(=O)c1cccc(Cl)c1)[C@H](C)CN([C@H](C)CO)S(=O)(=O)c1cccc(Cl)c1`, the inhibition is 71.5%.
Regarding `C[C@@H]1CN([C@H](C)CO)C(=O)c2cc(NC(=O)c3ccccc3)ccc2O[C@@H](C)CCCCO[C@H]1CN(C)S(=O)(=O)c1ccccc1`, the inhibition is -19.9%.
In the case of `C[C@H]1CN([C@@H](C)CO)S(=O)(=O)c2ccc(C#Cc3cccc(F)c3)cc2O[C@@H]1CN(C)S(=O)(=O)c1cn(C)cn1`, the inhibition is 102% (active).
As for `COCC#Cc1cnc2c(c1)C(=O)N([C@@H](C)CO)C[C@@H](C)[C@@H](CN(C)C(=O)c1cccnc1)O2`, the figure is 71.4%; as for `COc1ccc(-c2ccc3c(c2)O[C@@H](CN(C)CC2CCOCC2)[C@@H](C)CN([C@@H](C)CO)S3(=O)=O)cc1`, 40.6%; as for `O=C(O)C[C@H]1C[C@@H]2c3cc(NC(=O)Nc4ccc(C(F)(F)F)cc4)ccc3O[C@@H]2[C@@H](CO)O1`, -33%.
As for `C[C@@H]1CCCCO[C@H](CN(C)C(=O)Nc2ccc(C(F)(F)F)cc2)[C@H](C)CN([C@H](C)CO)C(=O)c2cc(NC(=O)Nc3ccc(C(F)(F)F)cc3)ccc2O1`, the figure is 120% (active); as for `O=S(=O)(Cc1ccccc1)N1CCCCN2[C@@H](CO)[C@H](c3ccc(-c4cccnc4)cc3)[C@@H]2C1`, 106% (active).
As for `C[C@H](CO)N1C[C@H](C)[C@@H](CN(C)S(=O)(=O)c2cccc(F)c2)Oc2ncc(-c3cccc(F)c3)cc2C1=O`, the figure is 49.3%.
`CCCNC(=O)[C@H]1[C@H](CO)[C@H]2Cn3c(ccc(C4=CCCC4)c3=O)[C@H]2N1C(=O)CC`: the inhibition was 6.67%.
For the molecule `O=C(Cc1ccccc1)N1CC[C@@H]2[C@H](CO)Nc3ccc(-c4ccccc4)cc3[C@@H]21`, the inhibition is 81.9%.
With `COC(=O)C[C@@H]1CC[C@H]2[C@@H](COC[C@H](O)CN2C(=O)Nc2ccccc2OC)O1`, the inhibition is -19.2%.
Then `COc1ccc(S(=O)(=O)Nc2ccc3c(c2)C(=O)N([C@H](C)CO)C[C@@H](C)[C@H](CN(C)S(=O)(=O)c2ccc(Cl)cc2)OCCCC[C@@H](C)O3)cc1`, with 87%; and `CC(C)NC(=O)N(C)C[C@H]1OCCCC[C@H](C)Oc2ccc(NC(=O)Nc3ccc(C(F)(F)F)cc3)cc2C(=O)N([C@H](C)CO)C[C@@H]1C`, with 36.4%; and `COCC(=O)N1[C@H](CO)[C@@H](c2ccc(C#Cc3ccccc3F)cc2)[C@@H]1C#N`, with 97.7% (active).
Then `CCC(=O)Nc1ccc2c(c1)OC[C@H](C)N(Cc1ccccc1OC)C[C@@H](C)[C@@H](OC)CN(C)C2=O`, with 32.5%; and `CCC(=O)Nc1ccc2c(c1)C(=O)N(C)[C@@H]1CC[C@@H](CC(=O)NCCc3ccccc3)O[C@H]1CO2`, with 49.1%.
